From the supplement of paper PMC11624193, “Coupling cellular drug-target engagement to downstream pharmacology with CeTEAM” (Nature Communications, 2024)
A number with no mark means an inactive call.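 The calls were made as follows: active = log2 fold change beyond 2 SD from the library mean after excluding viability outliers; inactive = within 2 SD.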

These compounds were tested against PARP1 L713F-nLuc biosensor (HCT116) (UniProt P09874) (assay: PARP1 L713F-nLuc/akaLuc ratio relative to DMSO control (biosensor stabilization) (fold change); higher = more PARP1 biosensor stabilization (target engagement / stabilizer), active = hit call of the paper). Conditions: stock concentration (mM; final µM = stock mM x 1): 10; 24 h.
PARP1 L713F-nLuc biosensor (HCT116), sequence (P09874 whole entry L713F, looked up): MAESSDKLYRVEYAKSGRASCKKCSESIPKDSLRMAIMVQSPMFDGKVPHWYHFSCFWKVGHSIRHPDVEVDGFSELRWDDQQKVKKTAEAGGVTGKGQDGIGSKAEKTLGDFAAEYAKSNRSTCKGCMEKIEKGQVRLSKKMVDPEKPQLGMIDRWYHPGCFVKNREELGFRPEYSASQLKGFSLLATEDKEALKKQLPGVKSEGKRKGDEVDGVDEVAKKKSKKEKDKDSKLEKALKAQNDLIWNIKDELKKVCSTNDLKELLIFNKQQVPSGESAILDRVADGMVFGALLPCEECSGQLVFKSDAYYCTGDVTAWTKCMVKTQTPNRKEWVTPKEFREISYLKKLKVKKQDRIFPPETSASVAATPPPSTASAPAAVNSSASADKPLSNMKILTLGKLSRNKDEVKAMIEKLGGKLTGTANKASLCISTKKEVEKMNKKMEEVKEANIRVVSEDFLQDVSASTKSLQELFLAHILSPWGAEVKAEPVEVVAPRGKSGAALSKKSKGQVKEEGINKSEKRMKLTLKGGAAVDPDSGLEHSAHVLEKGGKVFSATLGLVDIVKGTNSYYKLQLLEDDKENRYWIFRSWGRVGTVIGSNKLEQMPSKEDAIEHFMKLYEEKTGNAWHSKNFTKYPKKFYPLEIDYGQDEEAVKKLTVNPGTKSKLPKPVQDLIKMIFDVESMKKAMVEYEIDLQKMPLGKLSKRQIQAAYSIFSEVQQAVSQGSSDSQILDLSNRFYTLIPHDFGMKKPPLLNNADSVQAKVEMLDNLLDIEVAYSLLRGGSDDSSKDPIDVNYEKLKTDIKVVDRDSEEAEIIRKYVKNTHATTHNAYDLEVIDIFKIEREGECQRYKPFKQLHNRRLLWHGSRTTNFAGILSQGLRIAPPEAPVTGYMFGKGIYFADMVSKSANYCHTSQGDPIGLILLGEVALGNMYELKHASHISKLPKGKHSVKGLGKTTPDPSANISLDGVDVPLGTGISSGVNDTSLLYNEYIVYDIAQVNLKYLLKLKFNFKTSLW

Point of comparison: Cc1[nH]n(-c2ccccc2)c(=O)c1N=Nc1ccc(N2CCOCC2)cc1, “PARP1 L713F-nLuc/akaLuc ratio” value 1.04. Against it:
- NC(=O)[C@@H]1CCCc2c1[nH]c1ccc(Cl)cc21 [(R)-Selisistat] — lower, 0.592
- COc1cc(OC)cc(-c2noc(N3CCN(C)C4(CCN(c5ccnc(C)c5)CC4)C3)n2)c1 — lower, 0.971
- N[C@H]1C(O)O[C@H](CO)[C@@H](O)[C@@H]1O (stereo partly specified) [Glucosamine] — lower, 1.02
- NC(=O)c1ccccc1 [Benzamide] — higher, 1.08
- CC(C)Oc1ccc(-c2c[nH]cc2CN(C)CCN)cc1 — higher, 1.38
